Experiments:
[1] = tested on: Vero E6 infected with SARS-CoV-2; experiment: morphology score (similarity to uninfected cells); higher = more like uninfected cells; conditions: 24 h
[2] = tested on: Vero E6 infected with SARS-CoV-2; experiment: SARS-CoV-2 infection rate relative to infected DMSO; higher = more infection, active = 60 or less; conditions: 24 h

Structure (SMILES) | morphology score [1] | SARS-CoV-2 infection rate [2]
O=C(Oc1cccc2cccnc12)c1ccccc1 [benzoxiquine] (10 µM) | 0.116 | 97% (inactive)
Cc1ccc(S(=O)(=O)c2ccc([N+](=O)[O-])o2)cc1 (0.833333 µM) | 0.215 | 68% (inactive)
CC(=O)[C@]1(N)Cc2c(O)c3c(c(O)c2[C@@H](O[C@H]2C[C@H](O)[C@H](O)CO2)C1)C(=O)c1ccccc1C3=O [amrubicin] (0.833333 µM) | 0.065 | 92.5% (inactive)
Cc1cccc(C)c1NC(=O)CC12CCCN1CCC2 [pilsicainide] (10 µM) | -0.223 | 115% (inactive)
CC(=O)N(c1onc(C)c1C)S(=O)(=O)c1ccc(N)cc1 [sulfisoxazole-acetyl] (10 µM) | 0.179 | 91% (inactive)
CCOc1ccc(NC(C)=O)cc1 [phenacetin] (10 µM) | -0.129 | 116% (inactive)
CC[C@H](CC[C@@H](C)[C@H]1CC[C@H]2[C@@H]3CC=C4C[C@@H](O[C@@H]5O[C@H](CO)[C@@H](O)[C@H](O)[C@H]5O)CC[C@]4(C)[C@H]3CC[C@]12C)C(C)C [daucosterol] (10 µM) | 0.0785 | 102% (inactive)
CCCN(CC1CC1)c1nc(C)nc(Nc2c(Cl)cc(Cl)cc2Cl)c1Cl (10 µM) | 0.143 | 102% (inactive)
CC(=O)C1=C(O)C=C2Oc3c(C(C)=O)c(O)c(C)c(O)c3C2(C)C1=O (stereo not drawn) [usniacin-(+)] (10 µM) | 0.117 | 108% (inactive)
COc1cc2c(cc1OC)[C@@H](Cc1cc(OC)c(OC)c(OC)c1)[N+](C)(CCCOC(=O)CC/C=C/CCC(=O)OCCC[N+]1(C)CCc3cc(OC)c(OC)cc3[C@H]1Cc1cc(OC)c(OC)c(OC)c1)CC2 (stereo partly drawn) [mivacurium] (10 µM) | -0.0909 | 104% (inactive)
COc1cc2cc(c1Cl)N(C)C(=O)C[C@H](OC(=O)C(C)C)[C@]1(C)O[C@@H]1[C@H](C)[C@@H]1C[C@@](O)(NC(=O)O1)[C@H](OC)/C=C/C=C(\C)C2 [ansamitocin-p-3] (0.833333 µM) | -0.108 | 114% (inactive)
C[C@]12CC[C@@H]3c4ccc(O)cc4CC[C@H]3[C@@H]1CC[C@@H]2O [estradiol] (10 µM) | -0.0909 | 116% (inactive)
CC(=O)CC(c1ccccc1)c1c(O)c2ccccc2oc1=O (stereo not drawn) [warfarin] (10 µM) | -0.0329 | 106% (inactive)
C#C[C@]1(OC(C)=O)CC[C@H]2[C@@H]3CCC4=CC(=O)CC[C@@H]4[C@H]3CC[C@@]21C [norethindrone-acetate] (10 µM) | -0.146 | 106% (inactive)
CS(=O)(=O)n1cc2c(n1)CN([C@H]1CO[C@H](c3cc(F)ccc3F)[C@@H](N)C1)C2 [omarigliptin] (10 µM) | 0.198 | 107% (inactive)
CC[C@H](C)[C@@H]1NC(=O)[C@H](Cc2ccc(O)cc2)NC(=O)[C@@H](N)CSSC[C@@H](C(=O)N2CCC[C@H]2C(=O)N[C@@H](CC(C)C)C(=O)NCC(N)=O)NC(=O)[C@H](CC(N)=O)NC(=O)[C@H](CCC(N)=O)NC1=O [oxytocin] (10 µM) | -0.0591 | 110% (inactive)
COc1cc2c(N3CCN(C(=O)Nc4ccc(OC(C)C)cc4)CC3)ncnc2cc1OCCCN1CCCCC1 [tandutinib] (10 µM) | -0.0843 | 95.5% (inactive)
N[C@@H](CC(=O)Nc1ccc(Oc2cc(F)c(F)cc2Br)cc1)C(=O)O (10 µM) | 0.233 | 98% (inactive)
c1cc2c3c(c1)c1c(n3CCNC2)CCCC1 (10 µM) | -0.0322 | 104% (inactive)
COc1cccc(-c2cc(=O)c3ccccc3o2)c1N (10 µM) | -0.25 | 118% (inactive)
N[C@@H]1[C@H]2CN(c3nc4c(cc3F)c(=O)c(C(=O)O)cn4-c3ccc(F)cc3F)C[C@@H]12 [trovafloxacin] (10 µM) | 0.276 | 108% (inactive)
N[C@@H](C(=O)O)[C@@H](OCc1ccccc1)C(=O)O.N[C@H](C(=O)O)[C@H](OCc1ccccc1)C(=O)O (10 µM) | 0.0333 | 106% (inactive)
CC(C)(Oc1ccc(C2CC2(Cl)Cl)cc1)C(=O)O (stereo not drawn) [ciprofibrate] (10 µM) | -0.0908 | 109% (inactive)
N[C@@H]1CCCN(c2c(/C=C3\SC(=O)NC3=O)cccc2-c2ccccc2)C1 (10 µM) | -0.0825 | 110% (inactive)
